Bioassay records as filed in PubChem BioAssay.
Mm-Cpn inhibitor – M. maripaludis TRiC chaperonin inhibition | purified Mm-Cpn ATPase, ADP Transcreener TR-FRET | Potency, µM (doses to about 76.9 µM), inactives show at the highest dose activity, negative = inhibition, usual class: inhibitors | 0.031% of 330,000 active; also: potency is read from the fitted curve at half-maximal effect; % is scaled to controls: 0 for no effect and ±100 for the full control effect; nearly all actives have a fitted effect of over 80% in size
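Inhibition of chaperonin ATP hydrolysis is measured as reduced ADP production, detected by competitive TR-FRET in which signal falls with ADP. Final enzyme 25 nM and ATP 10 uM, reacted 30 min at 37°C.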
uPA generation – blocks generation of uPA at the cell surface. cell surface uPA generation assay, qHTS. Potency, µM (doses to about 38.3 µM), without a hit: top-dose activity change, negative = inhibition, actives largely listed as inhibitors. 0.31% of 330,000 active. AID 540303; active = well fitted inhibition curve with a large enough effect; inconclusive = small, poorly fitted or top-dose-only effect; inactive = no such curve, though single readings can be large or run the other way; tested in mouse RAW 264.7 cells; also: potency is read from the fitted curve at half-maximal effect; % is scaled to controls: 0 for no effect and ±100 for the full control effect; nearly all actives have a fitted effect of over 55% in size
ASM inhibitor – human S-ASM enzyme inhibition; P17405; placental ASM, HMU-PC fluorogenic substrate, 60 min; Potency, µM (top dose mostly 57.5 µM), without a hit: at the top dose activity change, negative = inhibition, hits mostly inhibitors; 0.006% of 340,000 active; also: potency is read from the fitted curve at half-maximal effect
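Fluorescence read-out (Ex 386 nm, Em 447 nm) after stopping the reaction at pH 10. Enzyme: ASM from human placenta; substrate HMU-PC0, 9 uM final; 60 min, 37 °C. Compound preincubation 10 min, ambient temperature.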
p53 reactivation – restores transcriptional activity of mutant p53. AID 504706. Potency, µM (doses to about 92.2 µM), for inactives: at the top dose activity change, positive = activation, most hits filed as activators. H1299 p53-A138V BP100-luciferase reporter, luminescence, 24 h. 0.063% of 320,000 active; also: potency is read from the fitted curve at half-maximal effect; % of control where 0% means no effect; nearly all actives have a fitted effect of over 45% in size
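p53-null H1299 cells stably carrying temperature-sensitive p53-A138V and a BP100-luciferase reporter were pinned with compounds (4-point, 1:5 series) and held 24 hrs at 37 deg C. Luminescence was read 10 min after detection reagent.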
KCNH2 3.1 inh – inhibitors of human KCNH2 3.1 potassium channel isoform | activity change, % (tested at about 1.8 µM) | U2OS KCNH2 3.1, thallium flux FluxOr; hits give low values | 0.95% of 340,000 active;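 active = maximum activity change below -70%; inconclusive = maximum activity change from -70% to -50%; inactive = maximum activity change above -50%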;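 also: thallium influx rate constant from kinetic fluorescence after stimulation buffer; % is scaled to controls: 0 for no effect and ±100 for the full control effect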
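Steps: virus added to U2OS suspension (4 h, RT, dark); medium with 10% FBS added, cells plated, 37 C overnight; FluxOr/Red40 loading buffer 45 min RT; stimulation buffer, 2 min kinetic read; rate constant normalized.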
hERG WT inh – KCNH2 (human, wildtype) channel inhibition; Q12809; U2OS, BacMam KCNH2, thallium flux FluxOr; hits give low values; activity change, % at 1.84 µM; 0.37% of 340,000 active; AID 720551;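 active = maximum activity change below -70%; inconclusive = maximum activity change between -70% and -50%; inactive = maximum activity change above -50%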; also: % is scaled to controls: 0 for no effect and ±100 for the full control effect
Target sequence (Q12809 whole entry, looked up): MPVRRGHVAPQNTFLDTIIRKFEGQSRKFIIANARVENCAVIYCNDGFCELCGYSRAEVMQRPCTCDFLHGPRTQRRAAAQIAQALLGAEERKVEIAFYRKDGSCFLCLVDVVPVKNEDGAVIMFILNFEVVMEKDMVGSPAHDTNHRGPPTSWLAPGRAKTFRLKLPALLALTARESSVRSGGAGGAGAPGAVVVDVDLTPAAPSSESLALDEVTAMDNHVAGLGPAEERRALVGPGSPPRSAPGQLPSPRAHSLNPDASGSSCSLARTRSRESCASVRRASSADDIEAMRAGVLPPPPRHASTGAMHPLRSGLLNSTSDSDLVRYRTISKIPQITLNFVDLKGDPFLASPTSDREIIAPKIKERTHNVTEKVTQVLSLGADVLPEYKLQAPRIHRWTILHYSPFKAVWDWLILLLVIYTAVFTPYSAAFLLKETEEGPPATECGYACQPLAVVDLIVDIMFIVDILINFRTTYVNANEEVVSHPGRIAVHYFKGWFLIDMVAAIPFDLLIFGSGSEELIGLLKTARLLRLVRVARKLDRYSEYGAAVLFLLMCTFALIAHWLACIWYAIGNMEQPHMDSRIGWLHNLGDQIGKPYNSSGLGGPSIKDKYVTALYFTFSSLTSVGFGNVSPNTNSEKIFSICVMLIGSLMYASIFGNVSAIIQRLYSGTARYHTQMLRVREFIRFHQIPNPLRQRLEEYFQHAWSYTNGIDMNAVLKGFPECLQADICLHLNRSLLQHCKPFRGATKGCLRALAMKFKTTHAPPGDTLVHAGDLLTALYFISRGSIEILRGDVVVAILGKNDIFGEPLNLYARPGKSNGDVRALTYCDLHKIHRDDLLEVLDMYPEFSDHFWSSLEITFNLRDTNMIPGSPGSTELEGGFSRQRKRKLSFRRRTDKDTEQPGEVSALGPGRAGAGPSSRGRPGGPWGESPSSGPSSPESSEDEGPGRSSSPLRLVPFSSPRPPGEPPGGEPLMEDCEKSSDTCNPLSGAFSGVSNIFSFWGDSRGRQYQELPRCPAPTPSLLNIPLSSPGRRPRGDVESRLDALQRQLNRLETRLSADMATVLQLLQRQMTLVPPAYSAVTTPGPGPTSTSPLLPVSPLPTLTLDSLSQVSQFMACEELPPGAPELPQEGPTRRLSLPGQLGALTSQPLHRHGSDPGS
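U2OS cells were transduced with wild-type KCNH2 virus (2.03 x 10^8 / mL) for 4 h at room temperature, then cultured overnight at 37 C. Thallium flux was read with FluxOr dye. Rate constants were normalized to DMSO controls.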
The depositor's hits bear a star; i = inactive; ? = inconclusive; . = not tested or not shown; ! = not confirmed by another sample. Rows were chosen to be rich in hits. Some 1.4% of all compounds tested hit in one or more screens of this group. Unless noted, calls follow the shape of the dose curve; as a rule, active = well fitted curve in the direction sought with a large enough effect; inconclusive = small, poorly fitted or top-dose-only effect, or another doubt; inactive = no such curve, though single readings can be large; an effect the other way counts as inactive or inconclusive.

SMILES	Mm-Cpn inhibitor	uPA generation	ASM inhibitor	p53 reactivation	KCNH2 3.1 inh	hERG WT inh
Cc1cc(N2CCOCC2)nc2ccc(NC(=O)C3CCC(C)CC3)cc12 (stereo not given)	0.9%	-4.5%	i	4.0%	-106.7*	-13.7
NC(=O)c1ccc(NC(=O)COC(=O)CCC2CCCC2)cc1	.	.	.	.	1.5	10.7
Cc1cc(C)cc(NC(=O)Nc2ccc(-n3ccc(C(F)(F)F)n3)cc2)c1	0.6%	-7.9%	-1.9%	2.4%	-3.3	9.7
O=C(c1ccccc1)c1ccc(OCCOCCN2CCN(Cc3ccccc3)CC2)cc1	-3.4%	-8.3%	16.1%	-0.6%	-9.7	-140.0*
O=C(CNS(=O)(=O)c1cccc(Cl)c1)Nc1ccc(-c2nc3ccccc3s2)cc1	-2.8%	5.4%	4.7%	?	-73.5*	-7.7
CCN(CCNC(=O)C1CCN(Cc2nc(-c3cccc(Cl)c3)oc2C)CC1)c1ccccc1	0.9%	-9.6%	1.9%	-64.1%	-18.8	-30.3
C=C(C)C(=O)N1CCN(C(=O)C(=C)C)c2ccccc21	.	4.9%	6.2%	.	24.3	-2.9
O=C(c1ccc(Cl)c(S(=O)(=O)N2CCOCC2)c1)N(Cc1ccco1)Cc1cccs1	0.0%	1.12µM*	0.0%	-10.1%	-36.3	38.3
Cc1ccc(C(=O)CNc2ccc(Cl)cc2)cc1	-0.8%	-0.4%	4.4%	12.4%	-79.2*	12.8
CCOc1ccc(C2=Nn3c(nnc3-c3ccccc3)SC2)cc1Cl	1.7%	-6.1%	-1.8%	-9.0%	-202.8*	-2.0
Cc1ccc(C(=O)N/C(=C\c2ccc(C(C)C)cc2)C(=O)NCCCN2CCOCC2)cc1	2.7%	-4.1%	-0.2%	4.2%	12.2	-20.1
COc1ccc(CC2(CO)CCN(C(C)Cc3ccc(Cl)cc3)CC2)cc1 (stereo not given)	1.1%	-3.7%	-2.7%	1.8%	-93.4*	-93.2*
N#Cc1ccc(-c2ccc(OCC(O)CN3CCOCC3)cc2)cc1 (stereo not given)	-4.6%	?	0.9%	-5.5%	-11.2	0.3
CCOc1ccc(C(=O)Nc2cccc(-c3nc4ccccc4[nH]3)c2C)cc1[N+](=O)[O-]	-0.9%	2.4%	-15.3%	1.7%	-77.5*	-5.7
CCCCn1c(N)c(N(CCOC)C(=O)c2ccc(F)c(S(=O)(=O)N3CCOCC3)c2)c(=O)[nH]c1=O	-0.1%	-2.9%	-3.4%	1.2%	8.4	-9.7
CS(=O)(=O)N1Cc2ccccc2CC1C(=O)O (stereo not given)	1.5%	1.7%	0.1%	3.1%	-95.0*	-11.2
CCCCCc1cc(=O)c2ccccc2o1	-0.9%	-34.0%	4.2%	8.9%	-0.4	-5.8
Cc1onc(-c2c(F)cccc2Cl)c1C(=O)NNC(=O)C1CCN(Cc2ccccc2)CC1	-6.1%	5.1%	-2.9%	13.9%	-102.5*	22.2
Cc1cccc(NC(=O)C23CCC(C)(C(=O)O2)C3(C)C)c1 (stereo not given)	-0.8%	2.1%	-3.2%	-4.2%	4.2	-9.4
NC(=O)CCCn1c(C(=O)c2cc(Cl)c(N)c(Cl)c2)c2ccc(C(F)(F)F)cc2[n+]1[O-]	-0.8%	-9.7%	-8.8%	-8.6%	-85.5*	4.4
Oc1ccc(N=Nc2ccccc2)o1	-4.3%	6.31µM*	2.3%	?	2.9	-4.2
CC1CCc2sc3ncn4nc(C(=O)NCc5ccco5)nc4c3c2C1 (stereo not given)	-4.4%	-0.3%	4.8%	5.2%	-76.8*	6.5
CCCN(CCC)CCCNC(=S)Nc1ccc2nc(N3CCN(CC)CC3)cc(C)c2c1	-0.6%	-24.3%	132.5%	?	13.8	-5.9
Cc1ccc(C(=O)NCc2ccc(N3CCN(C(=O)OC(C)(C)C)CC3)cc2)cc1	-0.3%	3.4%	1.1%	-1.5%	-117.1*	4.3
Cc1cc(C)c(C#N)c(SCC(=O)N(CCC#N)c2ccc3c(c2)OCCO3)n1	-2.3%	?	10.1%	-5.7%	1.6	8.9
SMILES	Mm-Cpn inhibitor	uPA generation	ASM inhibitor	p53 reactivation	KCNH2 3.1 inh	hERG WT inh
CCOC(=O)c1c(C)[nH]c(C)c1S(=O)(=O)NC(C)Cc1ccco1 (stereo not given)	-4.6%	-17.0%	2.2%	-1.3%	-79.9*	5.4
CCN1CCN(c2ccc(S(=O)(=O)N3CCCCC3)cc2NC(=O)COc2cc(C)ccc2Cl)CC1	-0.6%	-10.9%	-2.6%	8.0%	-82.6*	3.6
CC(=O)/C(=C/c1ccccc1)C(=O)Nc1ccccc1C	0.6%	2.82µM*	-3.2%	-10.1%	-3.2	-8.2
COc1ccc(C2CN=NC23CCCc2ccccc2C3=O)cc1 (stereo not given)	2.6%	-15.1%	-9.5%	8.4%	-1.1	-8.6
N/C(=N\OC(=O)c1ccc2ccccc2c1)c1ccncc1	-6.5%	-16.2%	0.8%	12.9%	17.1	-5.3
S=C1NC[C@H](Cc2ccccc2)N1CCCCC1CCCCC1	.	15.1%	-14.5%	18.6%	0.1	1.9
COc1ccccc1CNC(=O)CN1C(=O)NC2(CCCc3sccc32)C1=O (stereo not given)	0.0%	24.8%	7.2%	-1.2%	9.5	-236.3*
Cn1c(Cl)c(/C=N/OC(=O)C2CC2)c2ccccc21	2.5%	2.6%	-11.2%	-9.3%	-91.8*	3.4
COc1cccc(CN2CC(C(=O)N3CCN(C(C)C)CC3)CCC2=O)c1 (stereo not given)	-0.4%	8.0%	0.9%	16.1%	5.9	-6.9
C=CCOc1ccccc1CN1CCC(Cc2ccccc2)CC1	0.6%	3.4%	1.4%	4.3%	-86.7*	38.9
Cc1ccc(C(=O)N2CCN(c3ccc(NC(=O)c4ccc5c(c4)OCCO5)cc3)CC2)cc1	-0.6%	-15.1%	-1.5%	-18.2%	-93.0*	-19.6
CN1CCc2c(c3ccccc3n2C)C1	0.7%	5.0%	2.1%	0.3%	8.5	-1.3
CC(=O)Nc1ccc(CN2CCCCCC2)cc1	1.1%	13.0%	-6.1%	.	-9.1	1.6
COc1cccc(CC(O)CC2c3c(cc4c(c3OC)OCO4)CCN2C)c1 (stereo not given)	.	-11.7%	-0.5%	.	-70.7*	33.9
Cc1ccc(NC(=O)c2ccc3c(c2)OCCO3)nc1	-0.2%	3.16µM*	0.4%	-6.1%	-2.9	-8.6
O=Cc1cc(Cl)ccc1OCCN1CCC(Cc2ccccc2)CC1	-3.0%	3.0%	-1.8%	-43.4%	-104.7*	?
C=CS(=O)(=O)N(Cc1ccc(Cl)c(Cl)c1)C[C@@H](O)CO	-2.1%	3.55µM*	0.2%	-21.7%	5.2	-14.8
COc1cccc(N2[C@@H](CC(C)=O)c3ccc(/C=C/C(C)=O)cc3S2(=O)=O)c1	.	3.16µM*	2.1%	.	0.9	9.6
Cc1cc(N2CCN(C(=O)Nc3ccc(F)cc3F)CC2)c2ccccc2n1	-0.3%	-15.6%	-3.3%	-8.5%	-8.3	-4.0
CC1CN(C(=O)c2ccc(CNS(=O)(=O)c3cccc(Cl)c3)cc2)CC(C)O1 (stereo not given)	0.6%	3.7%	-1.6%	.	3.7	-13.9
